# High-throughput results: PubChem BioAssay, National Center for Advancing Translational Sciences (NCATS)
# The list is not random: actives were taken first. Their share in the collection is about 5.3%.
# JMJD2A Tudor inh: JMJD2A Tudor domain (human) inhibition | O75164 | AlphaScreen JMJD2A-Tudor / H3K4me3 peptide binding | Potency, µM (top dose mostly 114 µM), without a hit: at the top dose activity change, negative = inhibition, most hits filed as inhibitors | hit rate 4.4% among 390,000 | AID 504339; also: potency is read from the fitted curve at half-maximal effect; % is scaled to controls: 0 for no effect and ±100 for the full control effect; nearly all actives have a fitted effect of over 50% in size
# Six1-Eya2 blk: blocks human Six1 binding to Eya2. Q15475+O00167. AlphaScreen GST-Six1/His-Eya2 binding, biochemical; stronger effect = lower value. activity change, % (test concentration not listed). hit rate 0.56% among 360,000. AID 651725; in the data active = activity change below about -65%; inconclusive = mostly about -30% to -63%; also: % is scaled to controls: 0 for no effect and ±100 for the full control effect
#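 Six1/Eya2 binding was read as AlphaScreen signal after compounds were pinned into GST-Six1 plus His-tagged Eya2 (5X stock 250/500 nM) in pH 8.0 Tris/NaCl/TCEP buffer, beads added, then incubated 1 h, 37 C, dark.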
# TDP1 inh: blocks human tyrosyl-DNA phosphodiesterase 1 | hit rate 0.28% among 350,000 | Potency, µM (series often up to 130 µM), without a hit: at the highest dose activity change, negative = inhibition, most hits filed as inhibitors | recombinant TDP1, AlphaScreen DNA substrate cleavage; also: potency is read from the fitted curve at half-maximal effect; % is scaled to controls: 0 for no effect and ±100 for the full control effect; nearly all actives have a fitted effect of over 40% in size
#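 Tdp1 1 nM final; 15 min RT w/ cpd; substrate 15 nM, 5 min; beads 10 ug/ml, 10 min; AlphaScreen read. Neg ctrl: no enzyme.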
# CtBP-E1A inh: CtBP/E1A binding inhibition | AlphaScreen GST-E1A/His-CtBP binding, 1536-well; stronger effect = lower value | activity change, % (no concentration beside the values) | hit rate 0.49% among 340,000 | AID 651724; in the data active = activity change below about -65%; inconclusive = mostly about -30% to -63%; also: % is scaled to controls: 0 for no effect and ±100 for the full control effect
#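 Protein mix (5X: 125 nM each GST-E1A, His-CtBP) was incubated with pinned compound 2 h at 37 deg C in dark, in 50 mM Tris pH 8.0 buffer with 300 mM NaCl. Glutathione donor and nickel acceptor beads followed; AlphaScreen signal read after 1 h.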
# BAZ2B block: BAZ2B (human) inhibition | Q9UIF8 | AlphaScreen BAZ2B-H3K14Ac peptide displacement | Potency, µM (series often up to 114 µM), for inactives: at the highest dose activity change, negative = inhibition, hits mostly inhibitors | hit rate 4.4% among 360,000; also: potency is read from the fitted curve at half-maximal effect; % is scaled to controls: 0 for no effect and ±100 for the full control effect; nearly all actives have a fitted effect of over 60% in size
#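 BAZ2B 50 nM plus b-H3(5-23)K14Ac 50 nM, PBS pH 7.4/0.01% Tween-20, 30 min RT; compound added (max 110 uM), 30 min RT; streptavidin donor/Ni-chelate acceptor beads 10 ug/mL final, 20 min dark; AlphaScreen read.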
# HP1b chromo inh: blocks HP1-beta chromodomain binding to methylated histone tails; P83916; AlphaScreen HP1-beta / biotin-H3K9me3 peptide binding; Potency, µM (top dose mostly 114 µM), without a hit: at the top dose activity change, negative = inhibition, usual class: inhibitors; hit rate 0.56% among 390,000; also: potency is read from the fitted curve at half-maximal effect; nearly all actives have a fitted effect of over 70% in size
# Target sequence (P83916 whole entry, looked up): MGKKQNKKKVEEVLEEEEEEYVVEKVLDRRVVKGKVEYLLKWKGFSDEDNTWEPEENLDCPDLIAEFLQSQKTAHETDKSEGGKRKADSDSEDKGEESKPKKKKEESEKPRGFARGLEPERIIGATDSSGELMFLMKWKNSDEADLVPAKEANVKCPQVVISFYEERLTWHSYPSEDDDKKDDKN
#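 HP1-beta protein (50 nM final) preincubated 30 min at room temperature with biotinylated H3(1-18)K9me3 peptide (50 nM) in PBS pH 7.4, 0.01% Tween-20, then compound added for 30 min. AlphaScreen streptavidin donor/nickel chelate acceptor beads (10 ug/mL final), 30 min dark, luminescence read.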
# Active calls of the source: *; i = inactive; ? = inconclusive; · = no result given; ! = a repeat was not active; [ ] = dose if it differs, or a comment. Unless noted, calls follow the shape of the dose curve; as a rule, active = well fitted inhibition curve with a large enough effect; inconclusive = small, poorly fitted or top-dose-only effect; inactive = no such curve, though single readings can be large or run the other way.
SMILES,JMJD2A Tudor inh,Six1-Eya2 blk,TDP1 inh,CtBP-E1A inh,BAZ2B block,HP1b chromo inh
O=C1c2ccccc2C(=O)N1CCCCCCc1ccccc1,292.1%,76.8,35.5µM*,75.3,i,i
COc1cc2ccccc2cc1C(=O)NC(=S)Nc1ccc(C(=O)O)cc1,50.1µM*,-12.2,50.1µM*,-29.9,50.1µM*,-0.9%
CCOC(=O)C1=C(C)N=c2s/c(=C/c3cccc([N+](=O)[O-])c3O)c(=O)n2C1c1ccc(OC)cc1OC (stereo unspecified),11.2µM*,-28.3,·,?,5.01µM*,7.08µM*
CCc1ccc(NCc2cccn2-c2nnc(N3CCCCCC3)s2)cc1,?,·,4.9%,·,-14.3%,-7.9%
CCOc1ccccc1CN1CCN(S(=O)(=O)c2ccccc2)CC1,-6.5%,·,-0.4%[12.3 µM],·,7.6%,64.4%
CCc1ccc(N2CC(c3nnc(NC(=O)c4ccco4)s3)CC2=O)cc1 (stereo unspecified),-14.2%,·,-3.6%,·,-18.9%,10.6%
CCN(Cc1ccccc1)S(=O)(=O)c1ccc(C(=O)N(CCCN(C)C)c2nc3cc4c(cc3s2)OCO4)cc1,56.2µM*,-26.2,11.9%,-26.9,25.1µM*,-12.0%
COc1ccc(C2C(C(C)=O)=C(O)C(=O)N2CCc2ccccc2)c(OC)c1 (stereo unspecified),31.6µM*,-1.5,-1.0%,-12.9,?,10.8%
COc1ccc(S(=O)(=O)N2CCC(C(=O)NC3CCCC3)CC2)cc1OC,-0.7%,3.6,3.1%,2.7,-1.5%,37.5%
O=S(=O)(Nc1cccnc1)c1ccccc1,50.1µM*!,11.0,3.5%,8.9,-15.3%,19.1%
Nc1n[nH]c(N)c1N=Nc1ccccc1F,?,-14.4,·,-10.6,?,6.2%
CCN(CC)C(=O)c1sc2c(c1C)c(=O)n(Cc1ccccc1)c(=O)n2CC(=O)Nc1ccc(OC)cc1,-10.7%,·,11.6%,·,-4.1%,39.8%
CCn1c(C)cc(/C=C2/SC(=S)NC2=O)c1C,-22.0%,4.5,3.0%,-3.6,-37.2%,9.4%
COc1ccc(N2CCN(S(=O)(=O)c3cc(-c4cc(C)no4)ccc3C(C)C)CC2)cc1,-4.9%,2.8,2.8%,·,10µM*,29.0%
CCCC[C@]12Cc3ccccc3[C@H](O1)C1=C(O2)C(=O)c2ccccc2C1=O,·,·,·,·,4.8%[22.9 µM],·
Cc1ccc(C)c(NC(=O)Cn2cc(S(=O)(=O)c3ccc(F)cc3)c(=O)c3cc(F)ccc32)c1,-5.3%,·,9.0%,·,1.0%,39.2%
COc1ccc2cc(-c3[nH]ncc3CN3CCCC3c3nonc3C)ccc2c1 (stereo unspecified),79.4µM*,-4.2,8.4%,-2.7,?,12.8%
Cc1cccc(C)c1OCCCCN1CCCCC1,28.2µM*,-1.4,·,·,?,?
CCOC(=O)c1[nH]c(C)c(C(=O)NC(CC)Cc2ccccc2)c1C (stereo unspecified),-17.9%,·,5.7%,·,-4.7%,9.6%
OC[C@@H]1O[C@@H](O)[C@H](O)[C@H](O)[C@@H]1O,·,·,5.6%,·,·,·
CN(C)Cc1ccccc1Sc1ccc2c(c1)CCCC2,0.631µM*,-11.8,·,-15.7,·,?
c1ccc(C[n+]2c(-c3ccccc3)csc2Nc2ccccc2)cc1,?,-7.6,3.0%,-0.2,7.94µM*,25.1µM*
CCOC(=O)CSc1nnc(CNC(=O)c2cccs2)n1Cc1ccccc1,-14.6%,8.1,-1.9%,4.1,-29.2%,6.8%
O=C(OCC#CCSc1nnc(-c2cccc(F)c2)o1)c1ccc(F)cc1,58.5%,·,-7.5%,·,·,·
CC(=O)OC[C@@H]1O[C@H](CCO/N=C(\C)CCN2CCCCc3nc(C)c(C)cc32)C=C[C@@H]1OC(C)=O,·,·,3.7%[21 µM],·,·,·
SMILES,JMJD2A Tudor inh,Six1-Eya2 blk,TDP1 inh,CtBP-E1A inh,BAZ2B block,HP1b chromo inh
CCN(CC(=O)Nc1ccccc1OC)CC(=O)Nc1c(Cl)ccc(C)c1Cl,-7.7%,-6.7,2.6%,17.9,-13.0%,36.2%
COC(=O)c1cc2sc(Cl)cc2n1CC(=O)Nc1cc(C)cc(C)c1,-19.3%,·,2.0%,·,1.7%,4.9%
CN(C)CCCN(C(=O)c1ccc(C(=O)c2ccccc2)cc1)c1nc2cc3c(cc2s1)OCCO3,50.1µM*,?,8.9%,-21.6,31.6µM*,-5.8%
Cc1ccc(CSC2=Nc3ccccc3C3=NC(CCC(=O)N4CCN(c5ccccc5)CC4)C(=O)N23)cc1 (stereo unspecified),-30.1%,·,0.0%[12.3 µM],·,-30.2%,7.1%
CNCCCOc1ccc(C(C)(C)c2ccccc2)cc1,·,·,-1.1%,·,79.4µM*,·
CCc1ccc(NC(=O)c2cc3c(COC(C)=O)cnc(C)c3oc2=O)cc1,-23.5%,·,3.8%,·,-2.5%,-3.0%
Cc1nc(N2C(=O)c3oc4ccccc4c(=O)c3C2c2cccc(OCCC(C)C)c2)sc1C (stereo unspecified),4.8%,·,0.0%,·,-0.5%,45.4%
COc1ccc2oc(-c3ccc(C)c(NC(=O)c4ccc(-c5ccccc5[N+](=O)[O-])o4)c3)nc2c1,-11.9%,·,3.2%,·,-13.3%,19.7%
Cc1ccc(Nc2nc(N)nc(CN3CCN(Cc4ccc5c(c4)OCO5)CC3)n2)cc1,?,-8.9,5.7%,10.7,56.2µM*,-9.2%
CC(=O)OCC1OC(c2ccc(C(C)=O)cc2)C=CC1OC(C)=O (stereo unspecified),·,·,9.0%[21 µM],·,·,·
O=C1C=CC(=O)N1c1ccc2c(c1)Cc1cc(F)ccc1-2,-2.8%,-3.0,·,-1.4,·,3.7%[57 µM]
